Screening results as filed in PubChem BioAssay.
Only some compounds are listed: those with a hit (about 2.3% of all), similar ones and a draw of the others.
Mcl-1 Bim block: inhibitors of Bim-Mcl-1 interaction, human; Bead-based flow cytometry, Bim peptide-Mcl-1 binding; 190,000 compounds, 0.1% hits; inhibition, % at 10 µM; AID 1009; Q07820; in the data active means inhibition above about 40%
Target sequence (Q07820 whole entry, looked up): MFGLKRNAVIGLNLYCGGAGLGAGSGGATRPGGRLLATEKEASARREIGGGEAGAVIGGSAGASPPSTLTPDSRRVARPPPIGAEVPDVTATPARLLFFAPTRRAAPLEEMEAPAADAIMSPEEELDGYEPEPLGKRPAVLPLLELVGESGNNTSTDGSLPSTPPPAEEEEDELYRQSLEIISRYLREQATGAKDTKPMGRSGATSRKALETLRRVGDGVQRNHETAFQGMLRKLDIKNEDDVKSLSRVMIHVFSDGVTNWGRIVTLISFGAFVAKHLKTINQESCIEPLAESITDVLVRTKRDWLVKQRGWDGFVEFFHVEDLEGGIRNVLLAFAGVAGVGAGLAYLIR
MCL1-BIM inh: inhibitors of human MCL1 binding to BIM-BH3 peptide; GST-MCL1 / FITC-Bim-BH3 fluorescence polarization; Q07820; inhibition, % at 10.9 µM; 320,000 compounds, 0.68% hits;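 active means inhibition above the mean inhibition of all tested compounds plus 3 SD, set per campaign, cut at about 40% in these data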;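 further: higher means more loss of mP so more displacement of Bim peptide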
GLD-1 RNA inh: GLD-1-TGE RNA interaction inhibition (C. elegans). Q17339. purified GLD-1 + fluorescein TGE RNA, fluorescence polarization. inhibition, % at 5.96 µM. 320,000 compounds, 0.44% hits. AID 2280;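 active means percent inhibition above a per-plate cutoff, the plate mean of test compounds plus 3 SD, cut at about 30% in these data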
Target sequence (Q17339 whole entry, looked up): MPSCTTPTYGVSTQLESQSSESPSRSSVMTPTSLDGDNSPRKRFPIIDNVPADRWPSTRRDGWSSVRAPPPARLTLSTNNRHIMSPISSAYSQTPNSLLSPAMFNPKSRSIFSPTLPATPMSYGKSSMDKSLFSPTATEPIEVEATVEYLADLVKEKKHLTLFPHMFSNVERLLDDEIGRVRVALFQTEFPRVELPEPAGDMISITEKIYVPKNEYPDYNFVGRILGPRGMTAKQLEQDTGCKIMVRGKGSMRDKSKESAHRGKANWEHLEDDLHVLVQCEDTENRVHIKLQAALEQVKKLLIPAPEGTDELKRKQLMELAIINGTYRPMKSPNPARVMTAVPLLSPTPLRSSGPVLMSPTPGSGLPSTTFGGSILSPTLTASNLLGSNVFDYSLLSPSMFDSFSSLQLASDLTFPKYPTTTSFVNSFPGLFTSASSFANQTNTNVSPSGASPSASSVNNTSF
Mcl1 Noxa PPI: Mcl-1/Noxa interaction inhibition | Q07820 | TR-FRET Mcl-1/Noxa peptide binding, 2 h | inhibition, % at 21.7 µM | 220,000 compounds, 1.5% hits | AID 1022;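 active means compounds that cut the protein-peptide binding signal by more than 50% relative to plate controls in a single-dose test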;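 further: His-tagged Mcl-1 with rhodamine Noxa BH3 peptide and terbium anti-His antibody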
Bcl-xL primary: inhibitors of human Bcl-xL; inhibition, % at 10.9 µM; Q07817; GST-Bcl-xL / FITC-Bim BH3 peptide fluorescence polarization; 320,000 compounds, 0.7% hits; AID 2129;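 active means inhibition above the mean of all tested compounds plus 3 SD, cutoff set per campaign, cut at about 30% in these data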;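 further: inhibitors lower millipolarization by displacing the labeled peptide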
Mcl1-Bid inh: Mcl-1/Bid interaction inhibition; Q07820; TR-FRET Mcl-1/Bid-Dy647 peptide binding, 1536-well; inhibition, % at 21.7 µM; 220,000 compounds, 0.97% hits; AID 1021;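 active means compounds that cut the binding signal by more than half at the single screening dose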;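 further: His-tagged Mcl-1 with europium anti-His antibody binding Bid BH3 peptide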
GLD1 RNA confirm: GLD-1 TGE RNA interaction inhibition, confirmation; shares compounds with GLD-1 RNA inh; GLD-1/FL-TGE RNA fluorescence polarization, biochemical; inhibition, % at 5.96 µM; 550 compounds, 10% hits; AID 2459;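 active means average inhibition across triplicates above the hit cutoff set in the primary screen, cut at about 32% in these data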
Large screens that a line does not name were inactive (follow-up assays come after a bar, where shown).

CCC(C)(C(=O)NC1CCCC1)N(C(=O)Cc1cccs1)c1c(C)n(C)n(-c2ccccc2)c1=O (configuration not stated)	none
O=C(O)CC(C(=O)O)N1C(=O)/C(=C/c2ccc(-c3nc4ccccc4s3)o2)SC1=S (configuration not stated)	none
NC(=O)c1ccccc1NC(=O)/C=C/c1ccc(Cl)cc1	GLD-1 RNA inh 56 | GLD1 RNA confirm inactive
O=C(OCC(=O)N1N=C(c2ccc(Cl)cc2)CC1c1ccco1)c1cncc(Br)c1 (configuration not stated)	none (no result: Mcl-1 Bim block, MCL1-BIM inh, Mcl1 Noxa PPI, Bcl-xL primary, Mcl1-Bid inh)
O=C(CSc1nnc(Cc2cc(=O)[nH]c(=O)[nH]2)n1-c1ccc(Cl)cc1)NC1CCCC1	GLD-1 RNA inh 37 | GLD1 RNA confirm inactive
CCc1nc(N)c(C#N)c(-c2ccc(OC)c(OC)c2)c1C	none
C=CC[C@@H](CC(=O)OC(C)(C)C)C(=O)OC[C@H]1CCCN1C(=O)[C@@H](CC=C)CC(=O)N(CCO)Cc1ccccc1	none (no result: Mcl-1 Bim block, MCL1-BIM inh, Mcl1 Noxa PPI, Bcl-xL primary, Mcl1-Bid inh)
Cc1ccc2c(c1)NC(=O)C(CC(=O)NC1CCCCC1C)O2 (configuration not stated)	none
C=CCN1CN(S(=O)(=O)c2cccc(Cl)c2)c2nc3ccccc3nc21	GLD-1 RNA inh 45, Bcl-xL primary 34 (no result: Mcl-1 Bim block, Mcl1 Noxa PPI, Mcl1-Bid inh) | GLD1 RNA confirm inactive
Cc1cc(NC(=O)/C=C/c2ccccc2Cl)n(-c2nc3ccccc3[nH]2)n1	GLD-1 RNA inh 34, Mcl1-Bid inh 66 | GLD1 RNA confirm inactive
CCN(CC)S(=O)(=O)c1cccc(-c2n[nH]c(=S)n2C)c1	none
CCCCC1=CC2=CC(=O)C(C)(OC(=O)CC)C(=O)C2=CN1CC(C)C (configuration not stated)	MCL1-BIM inh 41, GLD-1 RNA inh 31, Bcl-xL primary 34 (no result: Mcl-1 Bim block) | GLD1 RNA confirm inactive
O=C1CCC/C(=N/NC(=O)c2ccc(CN3c4cccc5cccc(c45)S3(=O)=O)cc2)C1	GLD-1 RNA inh 40.3 | GLD1 RNA confirm inactive
CCOC(=O)CC1=C(C(=O)OCC)C(c2ccc(OC)cc2OC)C(C#N)=C(N)O1 (configuration not stated)	MCL1-BIM inh 42.6, GLD-1 RNA inh 34.7, Bcl-xL primary 39.4 | GLD1 RNA confirm inactive
COc1ccccc1C1Nc2cccc3cccc(c23)N1	none
COc1ccc(-n2nc(C(=O)NCC(=O)NC3CCCC(C)C3C)c3ccccc3c2=O)cc1 (configuration not stated)	GLD-1 RNA inh 33 (no result: Mcl-1 Bim block, Mcl1 Noxa PPI, Mcl1-Bid inh) | GLD1 RNA confirm inactive
COCCCN1CN(S(=O)(=O)c2ccc(Cl)cc2)c2nc3ccccc3nc21	GLD-1 RNA inh 34 | GLD1 RNA confirm inactive
N#CC1=C(N)OC2=C(CC/C2=C\c2ccccc2Cl)C1c1ccccc1Cl (configuration not stated)	none
O=C(Cc1n[nH]c(=O)c2ccccc12)OCC(=O)c1ccc(OC(F)F)cc1OC(F)F	none (no result: Mcl-1 Bim block, Mcl1 Noxa PPI, Mcl1-Bid inh)
COc1ccc(/C=N/c2c(-c3ccco3)nc3ccccn23)cc1OC	MCL1-BIM inh 47.0, GLD-1 RNA inh 57.0, Bcl-xL primary 38.7 | GLD1 RNA confirm 56.6
Cc1cccc(OCCNc2ccc([N+](=O)[O-])cn2)c1	GLD-1 RNA inh 32 | GLD1 RNA confirm inactive
CCCn1c(SCC(=O)Nc2cc(C(=O)O)ccc2C)nc2sc3c(c2c1=O)CCC3	none (no result: Mcl-1 Bim block, Mcl1 Noxa PPI, Mcl1-Bid inh)
Cc1ccccc1C(=O)N/N=C/c1ccsc1C	none
CCOC(=O)C1CCN(C(=O)c2ccc(Cl)c(S(=O)(=O)N3CCOCC3)c2)CC1	none
COc1ccccc1Oc1c(C)oc2c(CN3CCN(CCO)CC3)c(O)ccc2c1=O	MCL1-BIM inh 112.5, GLD-1 RNA inh 61.4, Bcl-xL primary 94.5 | GLD1 RNA confirm inactive
CC1(C)CC(=O)C/C(=N/NC(=O)COc2ccc3ccccc3c2Br)C1	GLD-1 RNA inh 31.1 (no result: Mcl-1 Bim block, Mcl1 Noxa PPI, Mcl1-Bid inh) | GLD1 RNA confirm inactive
Cc1cc(-c2nnc3n2N=C(c2ccc(-c4ccccc4)cc2)CS3)n[nH]1	none
O=C(c1ccc(F)cc1)N1CCN(C2CC3CCC2C3)CC1 (configuration not stated)	none
O=C(Cc1cn(Cc2cccc(Cl)c2)c2ccccc12)N1CCCC1	GLD-1 RNA inh 53.8 | GLD1 RNA confirm inactive
O=C(CN1C(=O)NC(c2ccccc2)(c2ccccc2)C1=O)N1CCOCC1	none (no result: Mcl-1 Bim block, Mcl1 Noxa PPI, Mcl1-Bid inh)
O=C(CCCSc1ccccc1)Nc1nc(-c2ccccn2)cs1	none
CCOC(=O)CC1=C(C(=O)OCC)C(c2ccc(C)o2)C(C#N)=C(N)O1 (configuration not stated)	GLD-1 RNA inh 34.0, Bcl-xL primary 37.3 | GLD1 RNA confirm inactive
Cc1ccc(/C=N/N=C/c2ccc(C)cc2)cc1	none
CCCC1=Nc2cc(C(=O)N3CCC(C(=O)OCC)CC3)ccc2Sc2ccccc21	none (no result: Mcl-1 Bim block, Mcl1 Noxa PPI, Mcl1-Bid inh)
Cc1ccc(C2CC(=O)N3CN(c4ccc(Br)cc4)CSC3=C2C#N)o1 (configuration not stated)	none
COc1ccc(Nc2ncc3c(n2)CC(c2ccc(OC)cc2)CC3=O)cc1 (configuration not stated)	GLD-1 RNA inh 45 | GLD1 RNA confirm inactive
CC(C)CCN1CCN(Cc2cccc(C(F)(F)F)c2)CC1CCO (configuration not stated)	none
COc1cc(C(=O)NC(=S)Nc2ccc([N+](=O)[O-])cc2)cc(OC)c1OC	GLD-1 RNA inh 32.2 | GLD1 RNA confirm inactive
CCCNC(=O)c1onc(CSc2ccc(Cl)cc2)c1C(=O)NCCC(C)C	GLD-1 RNA inh 44 (no result: Mcl-1 Bim block, Mcl1 Noxa PPI, Mcl1-Bid inh) | GLD1 RNA confirm inactive
O=C(COC(=O)CNC(=O)C1CCCCC1)Nc1ccccc1OC(F)F	none (no result: Mcl-1 Bim block, MCL1-BIM inh, Mcl1 Noxa PPI, Bcl-xL primary, Mcl1-Bid inh)
CC(=O)Nc1cccc(Oc2nc(-c3ccccn3)nc3ccccc23)c1	GLD-1 RNA inh 31.2 (no result: Mcl-1 Bim block) | GLD1 RNA confirm inactive
COc1ccc(/C=C/C(=O)OCC(=O)NC(C)CCc2ccccc2)cc1OC (configuration not stated)	none (no result: Mcl-1 Bim block, MCL1-BIM inh, Mcl1 Noxa PPI, Bcl-xL primary, Mcl1-Bid inh)
CCOC(=O)N1CC=C2C(C#N)=C(N)C(C#N)(C#N)[C@H](c3ccccc3OCC)[C@H]2C1	none
Cc1cc(C)cc(N(C(C)C(=O)N2CCCCC2)S(C)(=O)=O)c1 (configuration not stated)	none
Cc1ccc(/C=C2/NC(=O)N(Cc3ccccc3F)C2=O)o1	GLD-1 RNA inh 34 | GLD1 RNA confirm inactive
COc1ccc2[nH]c3c(NCCN4CCCCC4)ncnc3c2c1	none
CNc1c(N)n(Cc2ccccc2)c(=O)[nH]c1=O	MCL1-BIM inh 43, GLD-1 RNA inh 42, Bcl-xL primary 37 | GLD1 RNA confirm inactive
Cc1ccc(NC(=O)CCNC(=O)c2ccco2)cc1	none
Cc1ccc(/C=C/c2nc3ccccc3[nH]2)o1	GLD-1 RNA inh 31.9, Bcl-xL primary 40.3 | GLD1 RNA confirm inactive
CCN(CC)C(=O)CSc1nnc2nnc3cc(C)ccc3n12	GLD-1 RNA inh 41.5 (no result: Mcl-1 Bim block) | GLD1 RNA confirm inactive
O=C(CSc1nc(O)c(C2CCCCC2)c(=O)[nH]1)Nc1ccccc1Cl	none (no result: Mcl-1 Bim block, Mcl1 Noxa PPI, Mcl1-Bid inh)
